# Laboratory results from PubChem BioAssay (NCATS).
# Several values for one entry are separate records, joined by “and”; a condition that tells them apart may be missing. Equal entries are not always repeated. Records with an inconclusive call do not appear. Activity calls are given as the source filed them. Calls come from the whole dose curve; as a rule, active = well fitted activation curve with a large enough effect in the signal ratio; inconclusive = small, poorly fitted or top-dose-only effect, or effect the other way, or a change in a side signal; inactive = flat fitted curve, though single readings scatter; the % refers to the signal ratio.
# Test: qHTS assay for small molecule agonists of the antioxidant response element (ARE) signaling pathway (AID 651741); for activation: % of control where 0% means no effect
# Settings: HepG2 ARE-bla reporter, beta-lactamase FRET ratio, 16 h; series mostly up to 96 µM; activation: at the top concentration
# In short: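 Beta-lactamase reporter under ARE control in HepG2 cells, 2,000 per well, was induced by 16 h compound treatment at 37 C. Read-out was fluorescence from LiveBLAzer B/G FRET substrate after 2 h at room temperature.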
# Potency is the fitted concentration of half-maximal effect.
Structure (SMILES),activation,Potency
CCCN(CCC)C(=O)SCC,-4.23% (inactive),–
COc1ccc2nc(N)sc2c1,–,54.5 µM (active)
ClCCCl,–,inactive
C=Cc1ccccc1Cl,5.9% (inactive),–
Cc1cccc([N+](=O)[O-])c1C,5% (inactive),–
CCCCCCCCO,–,inactive
CC(C)=CCCC(C)CCO (configuration not stated),6.08% (inactive),–
O=[N+]([O-])c1cccc(Cl)c1Cl,-0.143% (inactive),–
CCO[Si](CCCN)(OCC)OCC,-1% (inactive),–
Clc1cc(Cl)c(Cl)cc1Cl,–,inactive
CCO,6.85% (inactive),–
C=CC(=O)OCCOCCOCCOCCOC(=O)C=C,–,42.2 µM (active) and 37.6 µM (active)
Clc1cc(Cl)c(Cl)c(Cl)c1Cl,-0.323% (inactive),–
CCCCC(CC)CN (configuration not stated),3.37% (inactive),–
c1ccc2c(c1)[nH]c1ccccc12,9.09% (inactive),–
CN(C)C=O,0.672% (inactive),–
CCCCOCCO,–,inactive
